Results taken from PubChem BioAssay (NCATS).
Records with an inconclusive call do not appear. Active and inactive are the calls of the source. Calls follow the shape of the dose curve; as a rule, active = well fitted inhibition curve with a large enough effect; inconclusive = small, poorly fitted or top-dose-only effect, or effect the other way; inactive = flat fitted curve, though single readings scatter.

target: ATP-dependent 6-phosphofructokinase (Trypanosoma brucei brucei) (UniProt O15648); experiment: qHTS Assay to Find Inhibitors of T. brucei phosphofructokinase: hit validation (AID 492961);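 also: luminescence reports ADP formed as PFK phosphorylates fructose-6-phosphate with ATP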; details: T. brucei PFK, ADP-Glo luminescence; series mostly up to 51.4 µM
Sequence (O15648 whole entry, looked up): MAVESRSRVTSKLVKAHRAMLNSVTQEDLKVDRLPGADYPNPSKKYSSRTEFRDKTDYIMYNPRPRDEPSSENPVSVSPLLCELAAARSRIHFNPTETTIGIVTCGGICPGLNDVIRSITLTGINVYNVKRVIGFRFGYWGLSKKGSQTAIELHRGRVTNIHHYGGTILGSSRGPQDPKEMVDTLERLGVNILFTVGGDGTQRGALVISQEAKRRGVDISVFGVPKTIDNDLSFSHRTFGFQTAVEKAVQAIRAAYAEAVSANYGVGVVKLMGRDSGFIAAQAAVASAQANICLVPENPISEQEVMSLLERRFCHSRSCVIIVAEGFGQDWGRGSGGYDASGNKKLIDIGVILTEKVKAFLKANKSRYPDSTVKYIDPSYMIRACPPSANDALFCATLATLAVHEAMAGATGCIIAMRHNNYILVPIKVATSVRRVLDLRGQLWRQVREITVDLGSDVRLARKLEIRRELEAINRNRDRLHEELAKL
Method in brief: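 In this biochemical qHTS validation, titrated compounds were tested against 1.25 nM PFK with 0.1 mM ATP and 0.5 mM F6P. Percent activity came from controls lacking or containing enzyme.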

Compound | outcome
O=C1Nc2ccc(Cl)cc2C(c2ccccc2)=NC1O (stereo not given) | inactive
COc1ccc2c(c1)C13CCCC[C@@H]1C(C2)N(C)CC3 (stereo not given in full) | inactive
Clc1ccc2c(c1)C(c1ccccc1)=NCc1nncn1-2 | inactive
Nc1nc(N)nc(NC2CC2)n1 | inactive
NC(=O)CC[C@@H]1NC(=O)[C@H](Cc2ccccc2)NC(=O)[C@H](Cc2ccc(O)cc2)NC(=O)[C@@H](N)CSSC[C@@H](C(=O)N2CCC[C@H]2C(=O)N[C@@H](CCCN=C(N)N)C(=O)NCC(N)=O)NC(=O)[C@H](CC(N)=O)NC1=O | inactive
O=C1Nc2ccc(Cl)cc2C(c2ccccc2Cl)=NC1O (stereo not given) | inactive
CN1C(=O)C(O)N=C(c2ccccc2)c2cc(Cl)ccc21 (stereo not given) | inactive
Clc1cccc(SC2CCNCC2)n1 | inactive
CCC(C)(C)c1ccc(O)cc1 | inactive
COC(=O)C(c1ccccc1)C1CCCCN1 (stereo not given) | inactive
COP(=S)(OC)Oc1ccc(S(=O)(=O)N(C)C)cc1 | inactive
CC(C)(C)NCC(O)c1cc(Cl)c(N)c(C(F)(F)F)c1 (stereo not given) | inactive
CNC(C)(C)Cc1ccccc1 | inactive
C[C@](O)(CS(=O)(=O)c1ccc(F)cc1)C(=O)Nc1ccc(C#N)c(C(F)(F)F)c1 | inactive
C[C@]12CC[C@@H]3c4ccc(OC(=O)N(CCCl)CCCl)cc4CC[C@H]3[C@@H]1CC[C@@H]2O | inactive
O=C1CN=C(c2ccccc2)c2cc([N+](=O)[O-])ccc2N1 | inactive
CN1CCC(O)(c2ccc(F)cc2)C(C(=O)c2ccc(F)cc2)C1 (stereo not given) | inactive
NC(=O)CS(=O)C(c1ccccc1)c1ccccc1 (stereo not given) | inactive

Compound | outcome
CCCCCCCCCC(=O)O[C@H]1CC[C@H]2[C@@H]3CCC4=CC(=O)CC[C@@H]4[C@H]3CC[C@]12C | inactive
COc1c2c(cc3c1OCO3)CCN(C)C2 | inactive
Clc1ccc(C(c2ccc(Cl)cc2)C(Cl)(Cl)Cl)cc1 | inactive
NC(=O)c1cc([N+](=O)[O-])cc([N+](=O)[O-])c1 | inactive
Oc1ccc(Cl)cc1 | inactive
C=CCN1C[C@H](C)N([C@H](c2ccc(C(=O)N(CC)CC)cc2)c2cccc(OC)c2)C[C@H]1C | inactive
CN1C[C@H](C(=O)N[C@]2(C)O[C@@]3(O)[C@@H]4CCCN4C(=O)[C@H](Cc4ccccc4)N3C2=O)C=C2c3cccc4[nH]cc(c34)C[C@H]21 | inactive
COc1cccc([C@@]2(O)CCCC[C@@H]2CN(C)C)c1 | inactive
O=C(N/N=C/c1ccc([N+](=O)[O-])o1)c1cc([N+](=O)[O-])cc([N+](=O)[O-])c1O | inactive
Nc1ccc([As](=O)(O)O)cc1 | inactive
O=c1oc2ccccc2c(O)c1Cc1c(O)c2ccccc2oc1=O | inactive
CN1C(=O)CC(=O)N(c2ccccc2)c2cc(Cl)ccc21 | inactive
CCCCCCC(=O)CCCCCC/C=C/C[C@@H](O)[C@H](O)[C@@](N)(CO)C(=O)O | inactive
COC1CC(=C(c2cccs2)c2cccs2)C[N+](C)(C)C1 (stereo not given) | inactive
CCCC(C)(COC(N)=O)COC(N)=O | inactive
CC(C)=CC1C(C(=O)OCN2C(=O)C3=C(CCCC3)C2=O)C1(C)C (stereo not given) | inactive
CC(C)NC(C)C | inactive
